Measured values from PubChem BioAssay (NCI).
This is part of a sample that, as a whole, favours compounds with a hit. Of some 83,000 tested, about 20% had one in any assay.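 Each cell line was grown in a 96-well plate and treated with one concentration of compound for 48 hours. Values below 10 were considered active.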 Unmarked numbers belong to inactive results. Active and inactive are the calls of the source.

How the values were obtained:
Test in all cases: NCI-60 one-dose screen, 48 h (100 = growth as untreated, 0 = no growth, -100 = all killed)
Conditions in all cases: 10 µM
BT-549 breast = tested on: BT-549 breast
MDA-MB-435 melanoma = tested on: MDA-MB-435 melanoma
SW-620 colon = tested on: SW-620 colon
MCF7 breast = tested on: MCF7 breast
HCT-116 colon = tested on: HCT-116 colon
HCC-2998 colon = tested on: HCC-2998 colon
KM12 colon = tested on: KM12 colon

Row | Structure (SMILES) | growth (BT-549 breast) | growth (MDA-MB-435 melanoma) | growth (SW-620 colon) | growth (MCF7 breast) | growth (HCT-116 colon) | growth (HCC-2998 colon) | growth (KM12 colon)
1 | COc1ccc(-c2nc3ncccn3c2-c2nnc(-c3ccc(F)cc3)o2)cc1 | 99.7% | 107% | 105% | 92.7% | 99.3% | 104% | 104%
2 | C=C1c2c(C)nn(-c3ccc(OC)cc3)c2N(C)C23C[C@@H]1C1(C)c4c(C)nn(-c5ccc(OC)cc5)c4N(C)C(C)(C[C@H]12)C3 (some centres not stated) | 32.9% | 34% | 31.4% | 20.8% | 16.7% | 34.9% | 28.6%
3 | CCCCCCCNc1nc(C=O)ncc1-c1ccc(C(F)(F)F)cc1 | 99.7% | 100% | 98% | 83.5% | 98.3% | 104% | 91.2%
4 | Clc1ccc2c(NCCCNc3nccc(Nc4ccc(Br)cc4)n3)ccnc2c1 | 4.45% (active) | -88.3% (active) | -74.4% (active) | -98.8% (active) | -97.5% (active) | -91.4% (active) | -48.6% (active)
5 | C#Cc1ccc(-n2c(/C=C/c3cc(OC)cc(OC)c3)nc3ncccc3c2=O)cc1 | 65.2% | 79.1% | 105% | 68.5% | 74.8% | 94.2% | –
6 | COc1ccc(-c2nc3sccn3c2-c2nc3c([nH]2)C(=O)c2ccccc2C3=O)cc1 | 112% | 95.9% | 101% | 83.8% | 91% | 95.7% | 103%
7 | CCOCCOCCOCCOCCOCCOCCOCCOCCOCCO (tested in a mixture with another compound) | -52.7% (active) | 19.4% | 18.6% | 3.56% (active) | 3.57% (active) | 9.05% (active) | -18.3% (active)
8 | Cc1cc(N(CCCNc2ccnc3cc(Cl)ccc23)Cc2ccc3c(c2)OCO3)nc(N2CCOCC2)n1 | 12.3% | -13.6% (active) | 11.7% | 31.9% | 3.52% (active) | 25.7% | 40.6%
9 | O=C(Nc1ccc(Cl)c([N+](=O)[O-])c1)Nc1nc2ccccc2s1 | 88.3% | 89.4% | 99.4% | 79% | 66.3% | 86.3% | 106%
10 | Fc1cc(C(F)(F)F)ccc1-c1cncnc1NC1CCCCCC1 | 96% | 104% | 101% | 92.3% | 95.8% | 107% | 107%
11 | CC1CC(=O)OC(C)C1 (configuration not stated) | 114% | 96.7% | 107% | 91.1% | 104% | 92.5% | 110%
12 | COc1cc(-c2cc(/C=C/C(=O)c3ccc4c(c3)OCO4)[nH]n2)cc(OC)c1OC | 60.9% | 31.2% | 47.4% | 17.3% | 31.4% | 103% | 18%
13 | Nc1c(C(=O)Nc2cccc(F)c2)sc2nc3c(cc12)C(=O)CCC3 | 48.4% | -43.8% (active) | 31.1% | 11.9% | 29% | 23.4% | 28.9%
14 | COc1ccc(C2=NN(C(=O)c3ccc(S(C)(=O)=O)cc3)C(c3ccc(OC)c(OC)c3)C2)c(OC)c1 (configuration not stated) | 91.6% | 108% | 105% | 98.7% | 82.7% | 102% | 100%
15 | CCCCOC(=O)Oc1ccc(C(=O)Oc2ccc(OCC)cc2)cc1 | 85.9% | 93.4% | 110% | 123% | 98.2% | 102% | 94.8%
16 | CCCCCCN1CCN(Cc2ccc(N(CC)CC)cc2)C(=O)C1=O | 68.1% | -79.5% (active) | 24% | 17.2% | 34.2% | 52% | 28.5%
17 | CN(C)c1ccc(-c2cc(-c3cccc(NS(C)(=O)=O)c3)nc(N)c2C#N)cc1 | 30.8% | -25.9% (active) | 24.3% | 16.1% | 5.65% (active) | -41.9% (active) | -14.3% (active)
18 | c1ccc2c(c1)oc1c3cccnc3ccc21 | 79.7% | 110% | 100% | 13% | 84.4% | 92.7% | 98.9%
19 | CCCCCCN(CCCCCC)CC(O)c1ccc2c3c(cccc13)CC2 (configuration not stated) | 62.8% | 42.9% | 19.2% | 54.2% | 17.4% | 20.3% | 58%
20 | Clc1ccc(Nc2ccnc(NCCNc3ccnc4cc(Cl)ccc34)n2)cc1 | 40.8% | -90% (active) | -10.5% (active) | -74.6% (active) | -71.3% (active) | -89% (active) | 33.7%
21 | CC(=O)/C(=C/c1ccccc1)C(=O)CC(C)C | 98.8% | 54.3% | 24.7% | 50.4% | 27.7% | 105% | 72.2%

Row | Structure (SMILES) | growth (BT-549 breast) | growth (MDA-MB-435 melanoma) | growth (SW-620 colon) | growth (MCF7 breast) | growth (HCT-116 colon) | growth (HCC-2998 colon) | growth (KM12 colon)
22 | CCN(CC)CCCOCCCNc1cc(OC)cc2cccnc12 | 103% | 112% | 99.9% | -3.69% (active) | 94.5% | 83.9% | 102%
23 | c1ccc2c(-c3nc(N4CCOCC4)c4c5c(sc4n3)CCCCCC5)cccc2c1 | 97.9% | 111% | 108% | 91.8% | 109% | 106% | 109%
24 | CCCCCCCCN(CCCCCCCC)CCCCCCCCCN1CCCc2cc(OC)ccc21 | 94.9% | 104% | 99% | 96% | 75.7% | 93.2% | 104%
25 | CCN(CC)CCOc1nc2cc(OC)c(OC)cc2c2c1-c1ccc(OC)cc1C2=O | 81.3% | 86.2% | 45.4% | 35% | 47.4% | 82.6% | 64.7%
26 | O=C1NC(=O)N(Cc2ccccc2)CC1Br (configuration not stated) | 94.5% | 62.9% | 51.7% | 56.6% | 28.1% | 95.4% | 106%
27 | Nc1cc2c(cc1Cl)-c1ccc([N+](=O)[O-])cc1/C2=N\O | 89% | 51.3% | 38.6% | 79.2% | 43.2% | 97.3% | 65%
28 | CCCCCCN1C(=O)C2=C(c3ccc(Cl)cc3)Nc3c(c(C)nn3-c3ccccc3)C2c2ccccc21 (configuration not stated) | 102% | 89.8% | 111% | 77.8% | 87.9% | 92.1% | 107%
29 | NC1(C(=O)O)CSSC1 | 85.4% | 89.4% | 99.4% | 43.4% | 83.1% | 118% | 93.4%
30 | COc1ccc(Oc2nc(NC3CCCC3)nc(Sc3ccc(OC)cc3)n2)cc1 | 91.9% | 89% | 87.9% | 69.3% | 45.1% | 98.8% | 83.9%
31 | CC(C)(C)c1ccc(N2CSC(=S)N(c3ccc(C(C)(C)C)cc3)C2)cc1 | 98.9% | 99.7% | 106% | 91.7% | 91.8% | 96.4% | 96.7%
32 | CCN1CCC2(CC1)OC(c1ccccc1)C(c1ccccc1)O2 (configuration not stated) | 110% | 114% | 102% | 99.6% | 95.1% | 113% | 115%
33 | COc1cc(Nc2ccnc(NCCCNc3ccnc4cc(Cl)ccc34)n2)cc(OC)c1 | 19.7% | -81.9% (active) | -43.3% (active) | 3.36% (active) | -53.6% (active) | -65% (active) | 47.1%
34 | COc1ccc(NC2=NC(C)(CO)CS2)cc1 (configuration not stated) | 98.4% | 101% | 104% | 88.6% | 102% | 104% | 104%
35 | FC(F)(F)c1ccc(-c2cnc(-n3cc(COCCN4CCCCC4)nn3)nc2NC2CCCCCC2)cc1 | 68.1% | -68.9% (active) | 4.79% (active) | -1.43% (active) | 22.3% | 6.9% (active) | 17.6%
36 | CC/C(=C(/c1ccc(OCCN(C)C)cc1)c1ccc(OC(=O)CCCCCCCCC(=O)c2c(C)[nH]c(/C=C3\N=C(c4ccc[nH]4)C=C3OC)c2C)cc1)c1ccccc1 | 69.2% | 52.8% | 53.8% | -2.49% (active) | 21.6% | 100% | –
37 | COc1cc(-c2nc(-c3nnc(-c4ccccc4Cl)o3)c3ccccn23)cc(OC)c1OC | 89.5% | 100% | 104% | 81.9% | 97% | 94.7% | 80.5%
38 | O=C(N/N=C/c1ccccc1O)C(O)(c1ccccc1)c1ccccc1 | 70.3% | 65.2% | 51.1% | 50.7% | 8.42% (active) | 76.3% | 53.7%
39 | O=C1N=NC2=C1c1c3ccccc3c(O)n1CC2 | 110% | 99.8% | 106% | 94.2% | 93.9% | 101% | 109%
40 | Cc1nc2oc3ccccc3c(=O)c2cc1C(=O)NCc1ccccc1 | 88% | 65.3% | 72.4% | 43.8% | 59.8% | 37.9% | 31.3%
41 | CN(C)CCN=c1nc2c(c(N)n1-c1ccccc1)c(=S)n(-c1ccccc1)c(=S)n2-c1ccccc1 | 4.45% (active) | -64.5% (active) | -59.1% (active) | 17.9% | -22.1% (active) | -39.6% (active) | 0.204% (active)
42 | Cc1ccc(C)c(C(O)(c2cc(C)ccc2C)C2(O)CCCCC2)c1 | 100% | 105% | 96.8% | 97.6% | 90.5% | 108% | 95.4%
